Screen size: about 370,000 compounds; about 2,000 (0.54%) were called active. This is one part of a sample in which actives are shown more often than they occur. Unmarked numbers belong to inactive results. No stated cut-off is given here; in the data, active means inhibition above about 30%; inactive means the rest.
Tested on: Crimean-Congo hemorrhagic fever virus L polyprotein viral ovarian tumor (vOTU) protease domain
Assay: CCHFV vOTU protease inhibitors, primary screen, biochemical, Pep-AMC substrate, fluorescence (AID 651958); further: 0% = vehicle wells with enzyme and 100% = no enzyme wells
Details: at 11.5 µM, hits give high values

| Compound | inhibition |
| --- | --- |
| CCN(CC)C(=O)C1=C(C)N(Cc2ccc(F)cc2)C(=O)C(CC(=O)NCc2cccc3ccccc23)C1 (configuration not stated) | 1.88% |
| O=C(COC(=O)c1ccc([N+](=O)[O-])o1)NC12CC3CC(CC(C3)C1)C2 | 13.9% |
| Cc1ccn2c(c1)nc(=O)c1cc(S(=O)(=O)N3CCC(C)CC3)ccc12 | -11.7% |
| Cc1cc(OC(C)C(=O)Nc2ccc(S(=O)(=O)Nc3onc(C)c3C)cc2)cc(C)c1Cl (configuration not stated) | 35.2% (active) |
| CCCn1c(N)c(C(=O)CSc2nnc(Cc3cccs3)n2C2CC2)c(=O)[nH]c1=O | -3.09% |
| O=C1C2C3C=CC(C4CC34)C2C(=O)N1/N=C/c1ccc(-c2ccccc2[N+](=O)[O-])o1 (configuration not stated) | 13.7% |
| CN1c2ccc(C=O)c3c(C=O)ccc(c23)N(C)C1(C)C | 65.2% (active) |
| CC(C)(C)NC(=O)C(c1ccco1)N(Cc1ccc2c(c1)OCO2)C(=O)Cn1nnc2ccccc21 (configuration not stated) | 5.93% |
| CCCc1ccc(C(=O)COC(=O)CN2C(=O)NC3(CCCCC3C)C2=O)cc1 (configuration not stated) | 16.5% |
| CC(=O)Nc1ccc(NC(=O)CSc2nnnn2-c2ccccc2F)cc1 | 2.7% |
| CCCCN=C1C([N+](=O)[O-])=CC=C2C1=NC1(CCCCC1)N2O | 9.17% |
| CCOC(=O)c1ccc(NC(=O)c2nc[nH]c2C(=O)N[C@@H](CCCCNC(=O)OC(C)(C)C)C(=O)OC(C)(C)C)cc1 | 29.6% (active) |
| CCCNC(=S)N1CCC(NC(=O)C23CC4CC(CC(C4)C2)C3)CC1 | -4.34% |
| CCCCNS(=O)(=O)c1ccc2nc(SCC(=O)Nc3cc(C)cc(C)c3)[nH]c2c1 | 4.67% |
| NC(=O)COc1ccc(C23CC4CC(CC(C4)C2)C3)cc1 | -6.98% |
| CN1CCN(S(=O)(=O)c2cccc(C(=O)Nc3sccc3C#N)c2)CC1 | -2.97% |
| COCCNC(=O)Nc1ccc2nc(-c3ccco3)c(-c3ccco3)nc2c1 | 36% (active) |
| CC(C)[C@H](NC(=O)N1CCn2c1nc1ccccc12)C(=O)NCCc1ccccc1 | 25.4% |
| O=C1Nc2cc(C(=O)N3CCN(c4ccc(F)cc4)CC3)ccc2NC1CSCc1cccc(F)c1 (configuration not stated) | 32.1% (active) |

| Compound | inhibition |
| --- | --- |
| COC(=O)[C@]12C[C@H](CC(=O)NCc3ccccc3)C(=O)N(CCC3=CCCCC3)C1=C[C@H](C(C)(C)C)O[C@@H]2C | 24.8% |
| Cc1ccc(NC(=O)c2ccc(S(=O)(=O)NCC3CCCO3)cc2)cc1C (configuration not stated) | -7.16% |
| CNc1nccc(-c2ccc(Cl)cc2)c1C#N | -58.4% |
| CN(C)c1ccc(N/C=C/C(=O)C(F)(F)F)cc1 | 65% (active) |
| CCCCn1ccnc1C(=O)c1cccc(S(=O)(=O)N2c3ccccc3CC2C)c1 (configuration not stated) | 26.1% |
| COc1cc(CCC(=O)OCC(=O)Nc2cccc(S(N)(=O)=O)c2)cc(OC)c1OC | -0.39% |
| COCCn1c(SCc2nc3cc(OC)c(OC)cc3c(=O)[nH]2)nnc1-c1ccncc1 | -3.09% |
| Cc1ccc(-c2nnc(SCC(=O)Nc3ccc(Oc4ccccc4)cc3)n2Cc2ccco2)cc1 | 6.1% |
| CCCC(=O)NC(=S)Nc1ccc(CN2CCOCC2)cc1 | 9.86% |
| CC(C)CCNC(=O)Cn1c(=O)oc2cc(S(=O)(=O)N3CC(C)CC(C)C3)ccc21 (configuration not stated) | 7.1% |
| CCOc1cc(S(=O)(=O)NC2CC(C)(C)NC(C)(C)C2)ccc1F | 13.1% |
| CCCCNC(=O)C1CCC(=O)N1CCc1ccccc1 (configuration not stated) | 0.15% |
| COc1ccc(C(=O)/C=C/c2ccc(-c3ccccc3)cc2)cc1CSCC(=O)O | 29.8% (active) |
| CC(C)[C@@H](C(=O)O)N(Cc1cccc(CN([C@H](C(=O)O)C(C)C)S(C)(=O)=O)c1)S(C)(=O)=O | 1.18% |
| O=C(NCc1ccc(F)cc1)c1cc(C2CCCCN2C(=O)C2CCCCC2)on1 (configuration not stated) | 33.5% (active) |
| Cc1cccc(N(C(=O)c2sc(C)nc2C)C(C(=O)NCC2CCCO2)c2ccccc2)c1 (configuration not stated) | -8.32% |
| C=CCC[C@H](CCCCC)OC(=O)/C=C/[C@H](O)[C@@H](O)C[C@@H](O)CC=C | 18.2% |
| CCC(C)(C)NC(=O)C(c1ccc(O)cc1)N(Cc1ccco1)C(=O)CCC(=O)Nc1ccccn1 (configuration not stated) | 0.91% |
| COc1cccc(CNC(=O)COC(=O)CN2C(=O)NC3(CCCCC3C)C2=O)c1 (configuration not stated) | -7.15% |

| Compound | inhibition |
| --- | --- |
| O=C(O)c1ccccc1/C=N/Nc1ccc(S(=O)(=O)Nc2ccc(Cl)cc2)cc1[N+](=O)[O-] | 31.2% (active) |
| CCN(C[C@H]1N[C@@](CC)(C(=O)OC)[C@H]2C(=O)N(Cc3ccccc3)C(=O)[C@@H]12)S(=O)(=O)c1ccccc1 | 6.5% |
| Cc1ccc(C(=O)CN2C(=O)NC3(CCc4ccccc43)C2=O)c(C)c1 (configuration not stated) | -4.9% |
| CC(=O)N1Cc2cc(C(=O)NCc3cccc(F)c3)nc(-c3cccc(C4=CCCCC4)c3)c2[C@H]1CCO | 9.9% |
| COc1ccc(NC(=O)C[C@H]2C(=O)N(CCc3ccccc3)C[C@@H]2C)cc1 | 29.5% (active) |
| COc1cccc(NC(=O)Nc2nnc(N3CCCCC3C)s2)c1 (configuration not stated) | 8.79% |
| O=C(COC(=O)/C=C/c1ccc(S(=O)(=O)N2CCCCCC2)cc1)NCc1ccccc1Cl | -8.91% |
| CCOC(=O)C1C(c2ccc(O)cc2)NC(=O)NC1(O)C(F)(F)F (configuration not stated) | -18.4% |
| Cc1ccc(S(=O)(=O)/N=S(\C)C(C)C)cc1 (configuration not stated) | -11.6% |
| CCN(CC(=O)Nc1c(F)cccc1F)C(=O)c1cnc(C)cn1 | 32.8% (active) |
| CCc1ccc2c(c1)C1(NN=C(c3ccccc3)S1)C(=O)N2 (configuration not stated) | 1.82% |
| CSCCC(NC(=O)COc1ccccc1)C(=O)N(C)CC(=O)Nc1ccc(C)cc1 (configuration not stated) | 9.4% |
| COc1ccc2c(c1)[C@@]13CCCCC1[C@@H](C2)NCC3 (some centres not stated) | -1.34% |
| CCNC(=O)N1CCCC(C(=O)c2ccc(-c3ccccc3)cc2)C1 (configuration not stated) | -6.51% |
| O=C(CSc1nnc2c(n1)[nH]c1ccccc12)NC1CCCCC1 | -13% |
| O=C(NCc1ccc(F)cc1)c1cc(C2CCCCN2C(=O)c2cccs2)on1 (configuration not stated) | -3.47% |
| CCc1cccc(C)c1N(C(=O)Cn1c(CO)nc2ccccc21)C(C)COC (configuration not stated) | 6.13% |
| COc1cc2c(cc1OC)C(c1cccc([N+](=O)[O-])c1)=NCC2 | 10.7% |
| O=C(COC(=O)Cc1c[nH]c2ccccc12)NCCc1ccccc1 | -6.33% |
